Screens from PubChem.
Most compounds without a hit are left out; they make up all but 3.4% or so of the library.
FBPA Giardia inh – qHTS Assay for Inhibitors of Fructose-1,6-bisphosphate Aldolase from Giardia Lamblia. A8B2U2. purified Giardia FBPA. Potency, µM (highest dose often 59.6 µM), most hits filed as inhibitors. actives 0.71% (n = 290,000); also: nearly all actives have a fitted effect of over 55% in size
Target sequence (A8B2U2 whole entry, looked up): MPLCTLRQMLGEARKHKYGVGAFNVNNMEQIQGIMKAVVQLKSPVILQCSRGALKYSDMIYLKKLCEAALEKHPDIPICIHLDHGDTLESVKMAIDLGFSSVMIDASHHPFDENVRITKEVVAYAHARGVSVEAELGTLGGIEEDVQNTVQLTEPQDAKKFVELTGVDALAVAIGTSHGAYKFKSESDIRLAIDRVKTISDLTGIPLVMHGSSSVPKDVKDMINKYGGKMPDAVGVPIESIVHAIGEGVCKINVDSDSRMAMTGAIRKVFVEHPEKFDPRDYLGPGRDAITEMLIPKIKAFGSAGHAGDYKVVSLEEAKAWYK
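Giardia FBPA (40 nM reagent) was preincubated 10 min at RT with compound (up to 57.5 uM final), then substrate plus GAPDH/TPI/NAD/arsenate coupling system with diaphorase/resazurin was added; resorufin fluorescence (525/598 nm) was read after 20 min.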
Sm TGR inh – qHTS Assay for the Inhibitors of Schistosoma Mansoni Peroxiredoxins; Schistosoma mansoni thioredoxin glutathione reductase (TGR), Q962Y6; purified TGR, DTNB reduction, TNB absorbance 405 nm; Potency, µM (titrated, usually from 114 µM), actives largely listed as inhibitors; actives 3% (n = 360,000); AID 485364, 2010; also: nearly all actives have a fitted effect of over 60% in size
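Kinetic colorimetric format: TGR-catalysed, NADPH-driven DTNB reduction monitored via TNB absorbance. Enzyme dispensed at 20 nM; compound exposure 15 min at room temperature before reaction start.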
AmpC inh detg – qHTS Inhibitors of AmpC Beta-Lactamase (assay with detergent) | P00811 | AmpC hydrolysis of nitrocefin, absorbance 480 nm, 0.01% Triton | Potency, µM (top dose mostly 114 µM), actives largely listed as inhibitors | actives 0.041% (n = 370,000) | AID 485294, 2010; also: nearly all actives have a fitted effect of over 25% in size
Target sequence (P00811 whole entry, looked up): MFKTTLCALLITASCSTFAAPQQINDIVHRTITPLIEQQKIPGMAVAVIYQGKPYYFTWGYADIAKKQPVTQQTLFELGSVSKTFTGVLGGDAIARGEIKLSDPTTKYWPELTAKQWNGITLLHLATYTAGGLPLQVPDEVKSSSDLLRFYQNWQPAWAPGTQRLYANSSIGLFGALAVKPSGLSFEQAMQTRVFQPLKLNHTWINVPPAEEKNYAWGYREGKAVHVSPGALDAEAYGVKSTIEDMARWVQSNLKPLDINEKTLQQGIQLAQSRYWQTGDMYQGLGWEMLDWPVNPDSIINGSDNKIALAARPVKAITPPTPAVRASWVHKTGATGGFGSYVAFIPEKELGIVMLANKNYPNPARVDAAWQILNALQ
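AmpC (5.3 nM in the dispensed reagent) in 20 mM phosphate pH 7.0 with 0.01% (detergent screen) or 0.0001% Triton X-100 was preincubated with compounds for 15 min at room temperature. Nitrocefin was then added from an 800 uM solution, and hydrolysis was followed at 480 nm.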
AmpC inh no detg – qHTS Inhibitors of AmpC Beta-Lactamase (assay without detergent). AmpC nitrocefin hydrolysis, absorbance 480 nm, 0.0001% Triton. Potency, µM (highest dose often 57.1 µM), most hits filed as inhibitors. actives 0.52% (n = 330,000); also: nearly all actives have a fitted effect of over 20% in size
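20 mM phosphate pH 7.0 + 0.01% (detergent screen) or 0.0001% Triton X-100; 5.3 nM AmpC reagent; cpd preinc 15 min RT; nitrocefin (800 uM stock) to start; A480 q20 s × 4 min; Activity was normalised to no-enzyme and no-compound control wells.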
RE007 growth inh – qHTS Assay for Inhibitors of the HIV-1 protein Vpr | Potency, µM (top dose mostly 92.2 µM), hits mostly inhibitors | actives 0.21% (n = 360,000) | S. pombe RE007 Vpr strain, BacTiter-Glo ATP luminescence, 24 h; active = well fitted falling curve with a large enough effect; inconclusive = small, poorly fitted or top-dose-only effect; inactive = no such curve, though single readings can be large or run the other way; also: nearly all actives have a fitted effect of over 50% in size
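Fission yeast strain RE007, carrying one chromosomally integrated HIV-1 vpr copy, was seeded at OD 0.01 in PMG+AL medium with 23 nL pinned compound. After 24 h at 30 °C and 99% humidity, viability was read by BacTiter-Glo luminescence.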
Numbers stand for hits; [ ] = dose if it differs, or a comment. Unless noted, calls follow the shape of the dose curve; as a rule, active = well fitted curve in the direction sought with a large enough effect; inconclusive = small, poorly fitted or top-dose-only effect, or another doubt; inactive = no such curve, though single readings can be large; an effect the other way counts as inactive or inconclusive.

Screening O=[N+]([O-])c1cccc(-c2n[nH]c(=S)n2-c2ccc(Br)cc2)c1 returned FBPA Giardia inh inactive, Sm TGR inh 0.794µM, AmpC inh detg inactive, AmpC inh no detg inactive and RE007 growth inh inactive.
`Cc1cnn(CCC(=O)NNC(=S)Nc2ccccc2)c1` gave FBPA Giardia inh inactive, Sm TGR inh inactive, AmpC inh detg inactive, AmpC inh no detg inactive and RE007 growth inh inactive.
CSc1nnc(-c2ccccc2)c(-c2ccccc2)n1 was read as FBPA Giardia inh inactive, Sm TGR inh inactive, AmpC inh detg inactive, AmpC inh no detg inactive and RE007 growth inh inactive.
For Cc1ccc2oc3c(c(=O)c2c1)C(c1cccc(O)c1)N(CCCN1CCOCC1)C3=O (centres undefined) the results were Sm TGR inh inactive and AmpC inh detg inactive.
Screening OCCCNC(=S)Nc1ccc(Br)cc1Cl returned FBPA Giardia inh inactive, Sm TGR inh 3.2µM, AmpC inh detg inactive, AmpC inh no detg inactive and RE007 growth inh inactive.
Cc1ccccc1NC(=O)CC1SC(=O)N(c2ccccc2)C1=O (centres undefined) was read as FBPA Giardia inh inactive, Sm TGR inh 5µM, AmpC inh detg inactive, AmpC inh no detg inactive and RE007 growth inh inconclusive.
`Cc1sc2nc(CN3CCCC3)nc(N3CCN(S(=O)(=O)c4cccs4)CC3)c2c1C` gave FBPA Giardia inh inactive, Sm TGR inh inactive, AmpC inh detg inconclusive, AmpC inh no detg inactive and RE007 growth inh inactive.
`Cc1ccc(S(=O)(=O)N2CCC(C(=O)Nc3ccc4c(c3)OCO4)CC2)cc1` gave FBPA Giardia inh inactive, Sm TGR inh inactive, AmpC inh detg inactive, AmpC inh no detg inactive and RE007 growth inh inactive[3.69 µM].
`CCNc1ccc(N=Nc2c(C)n(C)n(-c3ccccc3)c2=O)cc1` gave FBPA Giardia inh inactive, Sm TGR inh inactive, AmpC inh detg inconclusive, AmpC inh no detg inactive and RE007 growth inh inactive.
`Cc1ccc(S(=O)(=O)Cc2ccc(C(=O)N3CCN(c4ccccn4)CC3)o2)cc1` gave FBPA Giardia inh inactive, Sm TGR inh inconclusive, AmpC inh detg inactive, AmpC inh no detg inactive and RE007 growth inh inactive.
`CCCc1ccc(/C=C2\C(=O)c3ccccc3C(O)=C2C(=O)OCC)cc1` gave FBPA Giardia inh inconclusive, Sm TGR inh 8.91µM, AmpC inh detg inconclusive and AmpC inh no detg 17.8µM.
Screening CCOc1ccc(CNc2ccc(N3CCN(Cc4ccccc4)CC3)cc2)cc1 returned FBPA Giardia inh inactive, Sm TGR inh inactive, AmpC inh detg inactive, AmpC inh no detg inactive and RE007 growth inh inactive.
`Cc1cc(C)c(S(=O)(=O)NCC(c2cccs2)S(=O)(=O)c2ccccc2)c(C)c1` (centres undefined) gave Sm TGR inh 0.32µM and AmpC inh detg inactive.
O=c1cc(CSc2nnc3ccccn23)c2c(ccc3ccccc32)o1 was read as FBPA Giardia inh inactive, Sm TGR inh 45µM, AmpC inh detg inactive, AmpC inh no detg inactive and RE007 growth inh inactive.
For CN(C)c1ccc(NC2=C([N+](=O)[O-])CS(=O)(=O)C2)cc1 the results were FBPA Giardia inh inactive, Sm TGR inh 2.24µM, AmpC inh detg inactive, AmpC inh no detg inactive and RE007 growth inh inactive.
`CCOc1ccc(NC(=O)C(=O)NCCCn2ccnc2)cc1` gave FBPA Giardia inh inactive, Sm TGR inh inactive, AmpC inh detg inactive, AmpC inh no detg 0.159µM and RE007 growth inh inactive.
Screening Cc1ccc(-c2cc(C(=O)OCC(=O)N(C)C3CCS(=O)(=O)C3)c3ccccc3n2)c(C)c1 (centres undefined) returned FBPA Giardia inh inactive, Sm TGR inh inactive, AmpC inh detg inactive, AmpC inh no detg inactive and RE007 growth inh inactive.
CC(NS(=O)(=O)CCNC(=O)c1ccccc1)c1ccccc1 (centres undefined) was read as Sm TGR inh inactive, AmpC inh detg inconclusive, AmpC inh no detg inactive and RE007 growth inh inactive.
Cc1ccc(NCCC(=O)c2cccs2)cc1Cl was read as FBPA Giardia inh inactive, Sm TGR inh 4µM, AmpC inh detg inactive, AmpC inh no detg inactive and RE007 growth inh inactive.
For CCOC(=O)C1CCCN(C(=O)c2ccc(-c3ccc([N+](=O)[O-])cc3)o2)C1 (centres undefined) the results were Sm TGR inh 6.3µM, AmpC inh detg inactive, AmpC inh no detg inactive and RE007 growth inh inconclusive.
CCN(CC)CCCNC(=O)c1c2c(nc3ccccc13)C(=O)N(C1CCCCC1)C2 was read as Sm TGR inh inactive and AmpC inh detg inactive.
Screening Cc1cc(NC(c2ccc(Cl)cc2)c2ccc3cccnc3c2O)no1 (centres undefined) returned FBPA Giardia inh inactive, Sm TGR inh 13µM, AmpC inh detg inactive, AmpC inh no detg 4.5µM and RE007 growth inh inconclusive.
Screening Cc1ccc(N2C(=O)C3C4C=CC(CC4)C3C2=O)cc1[N+](=O)[O-] (centres undefined) returned FBPA Giardia inh inactive, Sm TGR inh 50.1µM, AmpC inh detg inconclusive, AmpC inh no detg inactive and RE007 growth inh inactive.
For COC(=O)c1ccccc1NC(=S)NC(=O)COc1ccccc1 the results were FBPA Giardia inh inactive, Sm TGR inh 22µM, AmpC inh detg inactive, AmpC inh no detg inactive and RE007 growth inh inactive.
`CN(CC(=O)Nc1ccccc1Cl)C(=O)CSc1nnc(-c2ccco2)o1` gave FBPA Giardia inh inconclusive, Sm TGR inh inactive, AmpC inh detg inconclusive, AmpC inh no detg inactive and RE007 growth inh inactive.
COc1cccc(Nc2nc3ccc(C(=O)c4ccccc4)cc3n3c(C)nnc23)c1 was read as Sm TGR inh inactive and AmpC inh detg inactive.
Screening COc1ccccc1C(=O)NCC1CCN(c2ccc(S(=O)(=O)N3CCOCC3)cc2)CC1 returned FBPA Giardia inh inactive, Sm TGR inh inactive, AmpC inh detg inactive, AmpC inh no detg inactive and RE007 growth inh inactive.
For CCN(CC)S(=O)(=O)c1ccc(C(=O)/C=C/c2ccc(-c3ccc([N+](=O)[O-])cc3)o2)cc1 the results were FBPA Giardia inh inactive, Sm TGR inh 16µM, AmpC inh detg inactive, AmpC inh no detg inactive and RE007 growth inh inactive.
Screening CCCCCCCNC(=O)C1(CC2CC(c3ccc(Cl)cc3)=NO2)CCN(C(=O)Cc2ccc(F)cc2)CC1 (centres undefined) returned FBPA Giardia inh inactive, Sm TGR inh inactive, AmpC inh detg inactive, AmpC inh no detg inactive and RE007 growth inh inactive.
Screening NC(=O)C1CCN(C2CC(=O)N(c3ccc(F)c(Cl)c3)C2=O)CC1 (centres undefined) returned FBPA Giardia inh inactive, Sm TGR inh 25.1µM, AmpC inh detg inconclusive, AmpC inh no detg inactive and RE007 growth inh 10µM.
Screening CC(Oc1ccccc1Cl)C(=O)N1CCOCC1 (centres undefined) returned FBPA Giardia inh inactive, Sm TGR inh inactive, AmpC inh detg inactive, AmpC inh no detg inactive and RE007 growth inh inactive.
`O=C(CCCC(=O)OCC(=O)c1ccc(Cl)cc1Cl)Nc1cc(C(F)(F)F)ccc1Cl` gave Sm TGR inh 89.1µM, AmpC inh detg inactive, AmpC inh no detg inactive and RE007 growth inh inactive.
Screening CCOC(=O)C1CCCN(C(=O)c2ccc(CS(=O)(=O)Cc3ccccc3C)o2)C1 (centres undefined) returned FBPA Giardia inh inactive, Sm TGR inh 28µM, AmpC inh detg inactive, AmpC inh no detg inactive and RE007 growth inh inactive.
`N#CC1=C(N)Oc2c(ccc3cccnc23)C1c1ccccc1` (centres undefined) gave FBPA Giardia inh inactive, Sm TGR inh 39.8µM, AmpC inh detg inactive, AmpC inh no detg inactive and RE007 growth inh inactive.
